Measurements published in PMC5540273 (PLoS ONE, 2017).

What was measured:
Details in all cases: concentration: 1 μM, replicates: in singlicate; n = 1
TLK2 = tested on: TLK2
TNIK = tested on: TNIK
TNK1 = tested on: TNK1
TNK2 = tested on: TNK2
TNNI3K = tested on: TNNI3K
TRKA = tested on: T1, TRKA
T1 construct: gene NTRK1

TRKB = tested on: TRKB
TRKC = tested on: T2, TRKC
T2 construct: gene NTRK3

TRPM6 = tested on: TRPM6
TSSK1B = tested on: TSSK1B
TSSK3 = tested on: TSSK3
TTK = tested on: TTK
TXK = tested on: TXK
[1] = tested on: TYK2(JH1domain-catalytic)
[2] = tested on: TYK2(JH2domain-pseudokinase)
TYRO3 = tested on: TYRO3
ULK1 = tested on: ULK1
ULK2 = tested on: ULK2
ULK3 = tested on: ULK3
VEGFR2 = tested on: T3, VEGFR2
T3 construct: gene KDR
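Also: KINOMEscan kinase panel screen.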

SMILES: Cc1nnc(-c2ccc3occ(-c4ccc(C(C)O)cc4)c3c2)o1 (centres unmarked)
- %Inh (TLK2): 0%
- %Inh (TNIK): 0%
- %Inh (TNK1): 0%
- %Inh (TNK2): 0%
- %Inh (TNNI3K): 27%
- %Inh (TRKA): 0%
- %Inh (TRKB): 0%
- %Inh (TRKC): 37%
- %Inh (TRPM6): 0%
- %Inh (TSSK1B): 0%
- %Inh (TSSK3): 1%
- %Inh (TTK): 8%
- %Inh (TXK): 4%
- %Inh [1]: 0%
- %Inh [2]: 2%
- %Inh (TYRO3): 6%
- %Inh (ULK1): 1%
- %Inh (ULK2): 2%
- %Inh (ULK3): 6%
- %Inh (VEGFR2): 0%

SMILES: CC(C)Oc1ccc2c(-c3ccnc(Nc4ccc(N5CCN(C)CC5)cc4)n3)cnn2n1 [GW696155]
- %Inh (TLK2): 95.1%
- %Inh (TNIK): 32%
- %Inh (TNK1): 60%
- %Inh (TNK2): 46%
- %Inh (TNNI3K): 9%
- %Inh (TRKA): 54%
- %Inh (TRKB): 39%
- %Inh (TRKC): 42%
- %Inh (TRPM6): 43%
- %Inh (TSSK1B): 79%
- %Inh (TSSK3): 96%
- %Inh (TTK): 89%
- %Inh (TXK): 13%
- %Inh [1]: 98%
- %Inh [2]: 99.4%
- %Inh (TYRO3): 0%
- %Inh (ULK1): 99.9%
- %Inh (ULK2): 99.8%
- %Inh (ULK3): 100%
- %Inh (VEGFR2): 60%

SMILES: COc1cc(Nc2nccc(N3CCC(NC(=O)c4cccc(NC(C)=O)c4)C3)n2)cc(OC)c1OC (centres unmarked) [GSK1379754]
- %Inh (TLK2): 0%
- %Inh (TNIK): 0%
- %Inh (TNK1): 0%
- %Inh (TNK2): 16%
- %Inh (TNNI3K): 0%
- %Inh (TRKA): 69%
- %Inh (TRKB): 0%
- %Inh (TRKC): 22%
- %Inh (TRPM6): 22%
- %Inh (TSSK1B): 18%
- %Inh (TSSK3): 20%
- %Inh (TTK): 27%
- %Inh (TXK): 7%
- %Inh [1]: 68%
- %Inh [2]: 19%
- %Inh (TYRO3): 0%
- %Inh (ULK1): 10%
- %Inh (ULK2): 0%
- %Inh (ULK3): 87%
- %Inh (VEGFR2): 10%

SMILES: Cc1ccc(C(=O)NCC(N)=O)cc1-n1c(C)cc(OCc2ccc(F)cc2F)c(Br)c1=O
- %Inh (TLK2): 0%
- %Inh (TNIK): 0%
- %Inh (TNK1): 0%
- %Inh (TNK2): 15%
- %Inh (TNNI3K): 14%
- %Inh (TRKA): 0%
- %Inh (TRKB): 0%
- %Inh (TRKC): 0%
- %Inh (TRPM6): 0%
- %Inh (TSSK1B): 26%
- %Inh (TSSK3): 0%
- %Inh (TTK): 35%
- %Inh (TXK): 21%
- %Inh [1]: 0%
- %Inh [2]: 0%
- %Inh (TYRO3): 3%
- %Inh (ULK1): 0%
- %Inh (ULK2): 0%
- %Inh (ULK3): 2%
- %Inh (VEGFR2): 0%

SMILES: CC(=O)Nc1ccc(COc2ccc(Nc3ccnc4cc(-c5ccccn5)ccc34)cc2)cc1.Cl [GW440148]
- %Inh (TLK2): 25%
- %Inh (TNIK): 0%
- %Inh (TNK1): 6%
- %Inh (TNK2): 37%
- %Inh (TNNI3K): 2%
- %Inh (TRKA): 14%
- %Inh (TRKB): 11%
- %Inh (TRKC): 25%
- %Inh (TRPM6): 42%
- %Inh (TSSK1B): 1%
- %Inh (TSSK3): 12%
- %Inh (TTK): 0%
- %Inh (TXK): 3%
- %Inh [1]: 20%
- %Inh [2]: 5%
- %Inh (TYRO3): 0%
- %Inh (ULK1): 0%
- %Inh (ULK2): 0%
- %Inh (ULK3): 3%
- %Inh (VEGFR2): 99.6%

SMILES: O=c1cc(N2CCOCC2)nc2n(Cc3cccc(C(F)(F)F)c3)ccn12 [GSK2297543]
- %Inh (TLK2): 3%
- %Inh (TNIK): 0%
- %Inh (TNK1): 0%
- %Inh (TNK2): 11%
- %Inh (TNNI3K): 6%
- %Inh (TRKA): 20%
- %Inh (TRKB): 0%
- %Inh (TRKC): 0%
- %Inh (TRPM6): 0%
- %Inh (TSSK1B): 16%
- %Inh (TSSK3): 15%
- %Inh (TTK): 12%
- %Inh (TXK): 0%
- %Inh [1]: 0%
- %Inh [2]: 0%
- %Inh (TYRO3): 0%
- %Inh (ULK1): 0%
- %Inh (ULK2): 0%
- %Inh (ULK3): 9%
- %Inh (VEGFR2): 13%

SMILES: Cc1c(Cn2c(C)nn3c(=O)cc(N4CCOC(C)C4)nc23)cccc1C(F)(F)F (centres unmarked) [GSK2344444]
- %Inh (TLK2): 0%
- %Inh (TNIK): 0%
- %Inh (TNK1): 9%
- %Inh (TNK2): 7%
- %Inh (TNNI3K): 0%
- %Inh (TRKA): 0%
- %Inh (TRKB): 0%
- %Inh (TRKC): 0%
- %Inh (TRPM6): 6%
- %Inh (TSSK1B): 17%
- %Inh (TSSK3): 0%
- %Inh (TTK): 6%
- %Inh (TXK): 0%
- %Inh [1]: 13%
- %Inh [2]: 0%
- %Inh (TYRO3): 0%
- %Inh (ULK1): 34%
- %Inh (ULK2): 0%
- %Inh (ULK3): 15%
- %Inh (VEGFR2): 0%

SMILES: COc1ccc(Nc2nccc(N3CCC(NC(=O)Nc4cc(C)ccc4C)C3)n2)cc1 (centres unmarked) [GSK1379741]
- %Inh (TLK2): 0%
- %Inh (TNIK): 0%
- %Inh (TNK1): 0%
- %Inh (TNK2): 9%
- %Inh (TNNI3K): 0%
- %Inh (TRKA): 0%
- %Inh (TRKB): 0%
- %Inh (TRKC): 22%
- %Inh (TRPM6): 32%
- %Inh (TSSK1B): 13%
- %Inh (TSSK3): 9%
- %Inh (TTK): 0%
- %Inh (TXK): 0%
- %Inh [1]: 0%
- %Inh [2]: 23%
- %Inh (TYRO3): 0%
- %Inh (ULK1): 15%
- %Inh (ULK2): 0%
- %Inh (ULK3): 12%
- %Inh (VEGFR2): 0%

SMILES: COc1cc2c(cc1OC[C@@H](O)CO)ncc1c3ccc(C#N)cc3[nH]c21
- %Inh (TLK2): 0%
- %Inh (TNIK): 64%
- %Inh (TNK1): 36%
- %Inh (TNK2): 0%
- %Inh (TNNI3K): 0%
- %Inh (TRKA): 98.8%
- %Inh (TRKB): 90%
- %Inh (TRKC): 66%
- %Inh (TRPM6): 0%
- %Inh (TSSK1B): 3%
- %Inh (TSSK3): 0%
- %Inh (TTK): 0%
- %Inh (TXK): 0%
- %Inh [1]: 0%
- %Inh [2]: 22%
- %Inh (TYRO3): 0%
- %Inh (ULK1): 71%
- %Inh (ULK2): 99.2%
- %Inh (ULK3): 50%
- %Inh (VEGFR2): 19%

SMILES: CCc1ccnc(/C=C/c2n[nH]c3cc(Sc4ccccc4C(=O)NC)ccc23)c1
- %Inh (TLK2): 0%
- %Inh (TNIK): 5%
- %Inh (TNK1): 48%
- %Inh (TNK2): 0%
- %Inh (TNNI3K): 5%
- %Inh (TRKA): 56%
- %Inh (TRKB): 0%
- %Inh (TRKC): 0%
- %Inh (TRPM6): 4%
- %Inh (TSSK1B): 0%
- %Inh (TSSK3): 0%
- %Inh (TTK): 0%
- %Inh (TXK): 0%
- %Inh [1]: 11%
- %Inh [2]: 0%
- %Inh (TYRO3): 0%
- %Inh (ULK1): 3%
- %Inh (ULK2): 31%
- %Inh (ULK3): 9%
- %Inh (VEGFR2): 99.9%
